Compounds with a hit are over-represented: about 1.5% of the library has one in this group of screens.
RTF Ca sens act = cardiac RTF calcium sensitivity activators, primary screen, biochemical, IANBD-TnC fluorescence, EC20 calcium | 0.24% of 340,000 active | Troponin I, cardiac muscle (Homo sapiens) + Troponin T, cardiac muscle (Homo sapiens) + … | activation, % at 7.2 µM | IANBD-labeled TnC RTF fluorescence at EC20 calcium; 0% EC20 calcium, 100% full calcium | AID 493008, 2010;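 active means activation above the mean over all tested compounds plus 3 SD, cut at about 30% in these data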;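 further: rise in fluorescence read as greater calcium sensitivity of cardiac thin filaments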
CRFR2-BP ag = agonists of CRF-BP/CRF-R2 complex, primary screen, cell-based, HEK293, calcium dye fluorescence, uHTS. activation, % at 13.2 µM. CRF-binding protein / CRF receptor 2 complex (human). calcium dye fluorescence (FLIPR); percent of saturating CRF peptide response. 0.46% of 350,000 active;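 active means activation of at least 50%, plus an integration ratio under a set limit after plate pattern correction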
Cardiac RTF inh = cardiac RTF calcium sensitivity inhibitors, primary screen, biochemical, IANBD-TnC fluorescence, EC70 calcium | 0.12% of 340,000 active | inhibition, % at 7.15 µM | IANBD-labeled cardiac RTF, Ca2+ fluorescence | AID 493244, 2011;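 active means inhibition above the mean inhibition of all tested compounds plus 3 SD, cut at about 17% in these data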;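 further: assay run at fixed EC70 calcium of 1.6 mM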
IDE act = human IDE activators in live cells, primary screen, fluorescence polarization, HEK cells, FAbeta-B substrate; Insulin-degrading enzyme (Homo sapiens), P14735; activation, % at 5.96 µM; 0.073% of 340,000 active; FAbeta-B cleavage; 0% vehicle, 100% cell-free pure enzyme wells; AID 493087, 2011;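 active means activation above the mean of all tested compounds plus 3 SD, set per screening campaign, cut at about 17% in these data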
Target sequence (P14735 whole entry, looked up): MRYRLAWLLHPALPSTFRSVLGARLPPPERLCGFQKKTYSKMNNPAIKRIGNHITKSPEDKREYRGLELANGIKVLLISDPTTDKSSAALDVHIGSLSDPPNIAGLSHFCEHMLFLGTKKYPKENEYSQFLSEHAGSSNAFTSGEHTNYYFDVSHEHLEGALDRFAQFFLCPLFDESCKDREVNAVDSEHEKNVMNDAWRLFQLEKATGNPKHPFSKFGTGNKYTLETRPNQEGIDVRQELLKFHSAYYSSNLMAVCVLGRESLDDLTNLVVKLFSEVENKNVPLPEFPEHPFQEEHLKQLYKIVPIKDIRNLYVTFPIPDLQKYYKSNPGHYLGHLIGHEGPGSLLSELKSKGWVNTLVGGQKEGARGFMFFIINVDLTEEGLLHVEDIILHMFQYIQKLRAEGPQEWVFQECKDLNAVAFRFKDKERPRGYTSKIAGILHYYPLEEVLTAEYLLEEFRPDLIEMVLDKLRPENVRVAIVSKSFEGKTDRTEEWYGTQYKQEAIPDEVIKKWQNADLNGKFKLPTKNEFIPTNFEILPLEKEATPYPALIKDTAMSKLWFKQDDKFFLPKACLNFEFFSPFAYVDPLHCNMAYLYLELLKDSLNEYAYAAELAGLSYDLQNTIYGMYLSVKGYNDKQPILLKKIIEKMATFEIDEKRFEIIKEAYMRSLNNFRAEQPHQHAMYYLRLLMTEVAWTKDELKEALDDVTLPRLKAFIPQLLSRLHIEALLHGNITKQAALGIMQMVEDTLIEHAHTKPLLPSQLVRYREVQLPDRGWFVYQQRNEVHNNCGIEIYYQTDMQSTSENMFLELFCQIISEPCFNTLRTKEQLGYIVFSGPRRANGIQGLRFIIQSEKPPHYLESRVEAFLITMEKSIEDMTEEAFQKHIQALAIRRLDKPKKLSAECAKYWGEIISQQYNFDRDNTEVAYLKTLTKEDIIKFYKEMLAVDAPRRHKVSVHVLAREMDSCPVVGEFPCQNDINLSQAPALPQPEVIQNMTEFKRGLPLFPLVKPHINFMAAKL
CRFR2-BP antag = antagonists of CRF-BP/CRF-R2 complex, primary screen, cell-based, HEK293, calcium dye fluorescence, uHTS; inhibition, % at 11.8 µM; 0.59% of 350,000 active; CRF-induced calcium fluorescence; AID 588475, 2011;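 active means inhibition of the ligand-induced calcium signal above about 50% at the single tested concentration, limit read from the data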
IDE cell inh = human IDE inhibitors in live cells, primary screen, fluorescence polarization, HEK cells, FAbetaB substrate; 0.41% of 320,000 active; FAbetaB cleavage; AID 434962, 2010; inhibition, % at 5.59 µM;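 active means percent inhibition above the average of all tested compounds plus 3 SD, set per screening campaign, cut at about 16% in these data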;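 further: IDE supplied by intact live HEK cells; FP after avidin binding of uncleaved biotin substrate so inhibition keeps polarization high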
Each line names hits and unclear results; the compound was inactive in the other large screens.

CC(=O)c1ccc(NC(=O)C(C)OC(=O)c2ccc(Br)o2)cc1 (centres undefined)	CRFR2-BP antag 53.9
O=C(c1cccc(N2C(=O)C3C4C=CC(C4)C3C2=O)c1)N1CCN(c2ccccc2Cl)CC1 (centres undefined)	none
Cc1nc2c(c(=O)c3ccccc3n2C)c(=O)n1C1CCCCCC1	CRFR2-BP ag 51
COc1cc(C(=O)Nc2cccc(NC(=O)c3cccs3)c2)cc(OC)c1OC	none (no result: IDE cell inh)
CCc1ccc(NC(=O)C(C)Sc2ccc(S(=O)(=O)N3CCN(C)CC3)cn2)cc1 (centres undefined)	none
Cc1cc(NC(=O)C(C)C)ncc1NC(=O)c1ccco1	none (no result: CRFR2-BP ag, CRFR2-BP antag)
COc1ccc2oc(C(=O)OCC(=O)Nc3cc(S(=O)(=O)N4CCOCC4)ccc3OC)c(C)c2c1	none
COc1ccc2c(c1)-c1nc(/N=C/c3ccc(O)cc3)sc1CC2	CRFR2-BP antag 90.6
CC1Sc2ccc(S(=O)(=O)CCC(=O)NC3CCCC(C)C3C)cc2NC1=O (centres undefined)	none
CCCCCC(=O)NNC(=O)c1ccc(F)cc1	CRFR2-BP antag 53.0
O=C(Nc1ccc(O)cc1)c1cccc(Oc2ccc([N+](=O)[O-])cc2)c1	CRFR2-BP antag 57
O=C(NCc1nnc(SCC(=O)N2CCCC2)o1)c1ccccc1F	none
O=C1Cc2ccccc2Sc2ccc(O)cc21	CRFR2-BP ag 92
O=C(CCc1ccccc1)NNC(=S)NC(=O)c1ccccc1	CRFR2-BP ag 80
O=C(c1ccc(Cl)c(S(=O)(=O)Nc2ccccc2C(=O)N2CCc3ccccc3C2)c1)N1CCc2ccccc2C1	CRFR2-BP antag 54
O=C(COc1ccccc1Cl)N1CCNC1=O	none (no result: IDE cell inh)
NC(=N\N=Cc1ccco1)/C(N)=N/N=Cc1ccco1	none (no result: IDE cell inh)
Cc1ccc(CSC(Nc2ccc(F)cc2)=C(C#N)C#N)cc1	CRFR2-BP ag 51, CRFR2-BP antag 72
CCN(CC(=O)NC1CCS(=O)(=O)C1)C(=O)c1cc(OC)c(OC)c(OC)c1 (centres undefined)	none
CC(C)Cc1csc(NC(=O)c2ccc(Cl)cc2)c1C(=O)O	CRFR2-BP antag 94.9
CCCCCCc1cc2cc(-c3nnc(-c4ccccc4OC)o3)c(=O)oc2cc1O	CRFR2-BP ag 230.1, IDE cell inh 48.0
O=S(=O)(c1ccc(SCCOc2cccc(Br)c2)nc1)N1CCCC1	none
CCCCC1CCC(C(=O)N(CCOC)c2c(N)n(CC(C)C)c(=O)[nH]c2=O)CC1 (centres undefined)	none
Cc1cc(C(=O)N2CCCC(C(=O)c3ccc4ccccc4c3)C2)nn1C (centres undefined)	none
CSc1ccc(/C=C(\NC(=O)c2ccco2)C(=O)N2CCCCC2)cc1	none (no result: IDE cell inh)
CCNC(=S)NNC(=O)c1ccc(OC)cc1	none
CC(C)(C)S(=O)(=O)/C(C#N)=N/Nc1ccc(Cl)cc1	CRFR2-BP antag 65
O=[N+]([O-])c1ccc(N/N=C/c2c[nH]c3ccccc23)cc1	CRFR2-BP ag 180
O=C(Cc1cccs1)N1CCN(S(=O)(=O)c2cc(Cl)ccc2Cl)CC1	RTF Ca sens act 51
Nc1nn(S(=O)(=O)c2ccccc2)cc1-c1ccc([N+](=O)[O-])cc1	CRFR2-BP antag 50.1
Cc1c(Cl)cccc1N1C(=O)c2ccccc2C1=O	CRFR2-BP antag 50.7
COc1ccc(-c2cc(C)no2)cc1S(=O)(=O)N1CCN(C(=O)c2ccco2)CC1	CRFR2-BP antag 75
COc1ccc(C(=O)NC(=S)NNC(=O)c2ccncc2)cc1Br	none
CCOC(=O)C(C)(C)N(Cc1ccc(Cl)cc1)S(=O)(=O)c1ccc(Cl)c([N+](=O)[O-])c1	none (no result: RTF Ca sens act, CRFR2-BP ag, Cardiac RTF inh, IDE act, CRFR2-BP antag)
O=C(O)c1ccccc1SC1CC(=O)N(c2ccc3c(c2)OCO3)C1=O (centres undefined)	none
COc1ccccc1-c1c(C)nn2c(N3CCN(c4ccccc4OC)CC3)cc(C)nc12	CRFR2-BP antag 68
CSc1ncc(Cl)c(C(=O)Nc2ccc(S(=O)(=O)N3CCOCC3)cc2)n1	CRFR2-BP antag 90
O=C(OCc1cc(=O)n2ccsc2n1)C1(c2ccccc2)CC1	CRFR2-BP antag 71.4 (no result: RTF Ca sens act, Cardiac RTF inh, IDE act, IDE cell inh)
COc1ccc(C(=O)NNC(=S)NC(=O)c2cccnc2)cc1	none
CCCc1nnc(NC(=O)Cn2c(=O)oc3cc(Br)ccc32)s1	CRFR2-BP ag 79.3
Cc1cc(NC(=O)C(C)C)ncc1NC(=O)CCc1ccccc1	CRFR2-BP ag 141.0
COc1cccc2cc(C(=O)OCc3ccccc3)c(=O)oc12	none
Cn1c(-c2ccc(C=O)s2)nc2c3ccccc3c3ccccc3c21	RTF Ca sens act 81.0, CRFR2-BP ag 112.0
CCN(CC)C(=O)CN1CCN(Cc2ccc3c(c2)OCO3)CC1	none
CCN(CC)c1ccc(C=C2C(=O)OC3(CCCCC3)OC2=O)cc1	none
CC(C)Cc1cc(C(C)(C)C)ccc1OC(=S)N(C)C	none
CN(/N=C/c1ccc(Cl)cc1Cl)c1ncc(Cl)cc1C(F)(F)F	CRFR2-BP antag 63
CC(=O)c1ccc(NC(=O)CSc2ccc(-c3ccc4c(c3)OCO4)nn2)cc1	CRFR2-BP antag 122
N#CC(c1ccc(Cl)cc1)c1ccc2c(C(F)(F)F)cc(C(F)(F)F)nc2n1 (centres undefined)	CRFR2-BP antag 69.4
CC(=O)OCC(=O)C1(O)CCC2C3CC(C)C4=CC(=O)C=CC4(C)C3(F)C(O)CC21C (centres undefined)	none (no result: IDE cell inh)
O=S1(=O)N=C(N/N=C/c2cccs2)c2ccccc21	none
N#C/C(=C(/O)COc1ccc(Cl)cc1)c1nc2ccccc2s1	CRFR2-BP ag 69.6, CRFR2-BP antag 71.7
CSc1nc2ccc(S(=O)(=O)N3CCOCC3)cc2s1	none
COc1ccc(Cl)cc1C(=O)NNC(=O)COC(=O)c1cccs1	CRFR2-BP antag 104.1
CCn1c(CCNC(=O)c2ccccc2Cl)n[nH]c1=S	CRFR2-BP antag 82.0
Cc1cc(C)cc(Nc2c(F)c(F)c(F)c(F)c2C(=O)O)c1	CRFR2-BP antag 52 (no result: RTF Ca sens act, Cardiac RTF inh, IDE act)

Compound activity (PubChem BioAssay)
